In all, about 370,000 compounds went through this assay and about 520 (0.14%) were called active. Only a selection was taken, and actives are over-represented in it overall. A number with no mark means an inactive call. Rule as the data show it: active = activation above about 40%; inactive = the rest.
The compounds below were run against Atrial natriuretic peptide receptor 1 (Homo sapiens) (UniProt P16066) (assay: GC-A stimulated cGMP production enhancers – HEK293 GC-A cells, cGMP TR-FRET, EC30 ANP, primary screen (AID 1671463)). Details: at 10 µM, hits give high values; 0% at EC30 ANP, 100% saturating ANP unless noted.
Chain of Atrial natriuretic peptide receptor 1 (Homo sapiens) (P16066 whole entry, looked up): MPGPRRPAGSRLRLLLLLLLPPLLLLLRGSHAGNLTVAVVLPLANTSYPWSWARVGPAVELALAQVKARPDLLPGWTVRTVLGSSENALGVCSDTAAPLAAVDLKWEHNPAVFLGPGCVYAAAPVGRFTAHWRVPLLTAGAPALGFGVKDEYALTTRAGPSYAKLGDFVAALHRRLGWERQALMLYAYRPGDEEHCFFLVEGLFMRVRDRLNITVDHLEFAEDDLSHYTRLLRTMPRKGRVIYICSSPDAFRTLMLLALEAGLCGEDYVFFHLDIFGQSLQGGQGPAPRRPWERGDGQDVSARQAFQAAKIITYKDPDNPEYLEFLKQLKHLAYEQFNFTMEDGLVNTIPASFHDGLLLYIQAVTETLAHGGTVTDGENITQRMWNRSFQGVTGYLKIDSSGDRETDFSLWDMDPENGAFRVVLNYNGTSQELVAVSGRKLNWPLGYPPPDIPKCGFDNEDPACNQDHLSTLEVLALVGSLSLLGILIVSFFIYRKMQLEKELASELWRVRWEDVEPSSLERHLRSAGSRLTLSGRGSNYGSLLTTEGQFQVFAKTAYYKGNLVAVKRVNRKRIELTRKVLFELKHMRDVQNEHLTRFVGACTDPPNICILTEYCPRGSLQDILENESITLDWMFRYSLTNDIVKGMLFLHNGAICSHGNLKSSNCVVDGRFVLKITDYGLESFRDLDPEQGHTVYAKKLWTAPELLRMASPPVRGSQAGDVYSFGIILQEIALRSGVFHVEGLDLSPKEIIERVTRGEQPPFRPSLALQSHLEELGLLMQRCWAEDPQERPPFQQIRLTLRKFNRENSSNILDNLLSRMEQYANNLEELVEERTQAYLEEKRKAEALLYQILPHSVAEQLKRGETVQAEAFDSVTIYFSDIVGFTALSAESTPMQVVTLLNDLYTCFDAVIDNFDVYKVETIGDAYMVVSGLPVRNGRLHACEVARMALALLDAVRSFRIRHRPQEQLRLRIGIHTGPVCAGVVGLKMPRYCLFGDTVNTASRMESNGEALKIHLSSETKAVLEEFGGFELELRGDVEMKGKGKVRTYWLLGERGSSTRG
In the case of O=C1NC(=O)N(Cc2ccco2)C(=O)/C1=C\c1ccc(-c2ccc(F)cc2)o1, the activation is reported as 48.8% [setting not given] (active). For COc1ccc2c(c1)[C@@]13CCCCC1[C@@H](C2)NCC3 (stereo not given in full), the activation was 2.3% [setting not given]. In the case of Cc1cccc(N2C(=O)NC(=O)/C(=C\c3cnn(-c4ccccc4)c3)C2=O)c1, the activation is reported as 54.5% [setting not given] (active). COP(=O)(Sc1ccccc1)C(Cc1ccccc1)NC(=O)OCc1ccccc1 (stereo not given) was tested, and the activation was -3.05%. Compound Cc1cc(N2CCNC[C@@H]2C)ccc1N1CC[C@H](O)C1 has an activation of -0.67%. For Cc1ccccc1CCC[C@@H](CC1CCCCC1)CN(C)C(=O)Oc1ccccc1, the activation was 2.21%. For Nc1ccc([N+](=O)[O-])cc1, the activation was 1.78%. Work on CO[C@H]([C@H](C)/C=C/N(C)C=O)[C@@H](C)C(=O)CC[C@H](C)[C@H](O)[C@H](C)[C@H]1OC(=O)/C=C/C(C)=C/[C@H](O)[C@H](OC)C[C@@H]2C=CC[C@@H](C[C@H](OC)[C@@]3(CO3)[C@@H](OC)C[C@@H](OC)[C@@H]1C)O2 yielded an activation of -33.1%. In the case of COC(=O)C1=C(c2cc3ccccc3o2)C[C@@H]2CC[C@H]1N2C(=O)NC1CCCCC1, the activation is reported as -7.28%. Work on CCOC(=O)CC1=C(C(=O)OCC)C2(C(=O)N1)C(C(=O)OC)=C(N)Oc1ccccc12 (stereo not given) yielded an activation of -13.7% [setting not given].

From PubChem BioAssay AID1671463 (Sanford-Burnham Center for Chemical Genomics, 2021)
